{"source": "PubChem BioAssay (NCATS)", "note": "Inconclusive results are not listed. A call without a number means that no potency is given here. Calls of active or inactive are those of the source. Calls follow the shape of the dose curve; as a rule, active = well fitted cell-killing curve with a large enough effect; inconclusive = small, poorly fitted or top-dose-only effect, or effect the other way; inactive = flat fitted curve, though single readings scatter. Potency is read from the fitted curve at half-maximal effect.", "data": [{"experiment": "qHTS of pediatric cancer cell lines to identify multiple opportunities for drug repurposing: Confirmatory screen for Rh18 cells (AID 1347125); also: nearly all actives have a fitted effect of over 55% in size", "conditions": "Rh18 rhabdomyosarcoma cells, viability; series mostly up to 45.9 µM", "excerpt": "Drug repurposing or repositioning has been offered as a strategy for drug development in oncology programs. This approach has special potential for childhood cancers and other rare or orphan diseases, where the expected return on new drug development has been a disincentive to pharmaceuticals.\nIn this project we exploit the poly-pharmacology of drugs to discover new indications via phenotypic screening of a panel of 19 well-characterized cell lines derived from solid tumors seen in children and adolescents. The goal is to identify approved drugs with previously unrecognized anticancer properties that has the potential to reveal new mechanisms and biological processes involved in carcinogenesis or drug resistance. We employed a titration-based paradigm (quantitative high-throughput screening or qHTS), where all compounds were tested at multiple concentrations for their effect on cell viability. Concentration-response curves (CRCs) were derived directly from the primary screen, and both potency and efficacy values were used to identify compounds with robust bioactivity profiles. We screened the NIH Chemical Genomics Center (NCGC) Pharmaceutical Collection (NPC) and Mechanism Interrogation Plate (MIPE) small molecule collections of approved and investigational compounds against these cell lines; and measured metabolically active cells after 48 hours of compound treatment as a proxy for cell viability.\nAssay Submitter: Nathalia J. Martinez, National Center for Advancing Translational Sciences, National Institutes of Health, Rockville, MD, USA; email: natalia.martinez@nih.gov\n[1] Shen, M et al. Quantitative high-throughput phenotypic screening of pediatric cancer cell lines identifies multiple opportunities for drug repurposing. Oncotarget 2017 Dec 19;9(4):4758-4772. PMID 29435139.\nThe cells were obtained from University of North Carolina (UNC), Pediatric Preclinical Testing Program (PPT), and Coriell Institute (CI).\nqHTS cell viability assay:\nCells were assayed in growth media at a density of 500-1,000 cells/well. Five microliters of cells were dispensed into 1,536-well, white, solid-bottom, TC-treated plates (Greiner Bio One) using a multidrop dispenser and incubated at 37 degrees C, 5% CO2, under a humidified atmosphere for 5 hours. Twenty-three nanoliters of compounds and controls (neutral control DMSO or positive control bortezomib at final concentration of 2.3 µM) were subsequently transferred by Kalypsys pintool. For primary screens, the MIPE collection was tested at 11-point dilutions (final concentrations range from 0.78 nM to 46 µM) and the NPC collection at 8-point dilutions (final concentrations range from 0.59 nM to 46 µM). Compounds tested in follow-up screens were assayed at 11-point dilutions. Cells were incubated for 48 hours, followed by addition of 3 µL of CellTiter-Glo (Promega). After a 15 min incubation at room temperature, samples were analyzed for luminescence intensity using a ViewLux High-throughput CCD imager equipped with clear filters.", "values": [{"smiles": "CS(=O)(=O)c1ccc([C@@H](O)[C@@H](CO)NC(=O)C(Cl)Cl)cc1", "Potency": "inactive"}, {"smiles": "Nc1nc(N)nc(-c2cc(Cl)ccc2Cl)n1", "Potency": "inactive"}, {"smiles": "COc1ccc(C(=O)CC(=O)c2ccc(C(C)(C)C)cc2)cc1", "Potency": "inactive"}, {"smiles": "N=C(N)c1ccc(OCCCCCOc2ccc(C(=N)N)cc2)cc1", "Potency": "inactive"}, {"smiles": "Nc1nc(=S)c2[nH]cnc2[nH]1", "Potency": "13.1 µM (active)"}, {"smiles": "COc1cc([C@@H]2c3cc4c(cc3[C@H](O)[C@H]3COC(=O)[C@H]23)OCO4)cc(OC)c1OC", "Potency": "inactive"}, {"smiles": "S=P(N1CC1)(N1CC1)N1CC1", "Potency": "inactive"}, {"smiles": "CNS(=O)(=O)CCc1ccc2[nH]cc(C3CCN(C)CC3)c2c1", "Potency": "inactive"}, {"smiles": "CC(C(=O)O)c1ccc2c(c1)CC(=O)c1ccccc1S2", "note": "(centres undefined)", "Potency": "inactive"}, {"smiles": "Nc1nc(N)c2nc(CNc3ccc(C(=O)NC(CCC(=O)O)C(=O)O)cc3)cnc2n1", "note": "(centres undefined)", "Potency": "inactive"}, {"smiles": "CC1CC2C3CCC4=CC(=O)C=C[C@]4(C)[C@@]3(F)[C@@H](O)C[C@]2(C)[C@@]1(O)C(=O)CO", "note": "(some centres undefined)", "Potency": "inactive"}, {"smiles": "CC(C)(C#N)c1cc(Cn2cncn2)cc(C(C)(C)C#N)c1", "Potency": "inactive"}, {"smiles": "O=C(NCC1CN(c2ccc(N3CCOCC3=O)cc2)C(=O)O1)c1ccc(Cl)s1", "note": "(centres undefined)", "Potency": "inactive"}, {"smiles": "Nc1[nH]c(=O)ncc1F", "Potency": "inactive"}, {"smiles": "CCOC(=O)c1ccc(C#Cc2ccc3c(c2)C(C)(C)CCS3)nc1", "Potency": "inactive"}, {"smiles": "CN(C)c1ccc(C(=C2C=CC(=[N+](C)C)C=C2)c2ccc(N(C)C)cc2)cc1", "Potency": "1.47 µM (active)"}, {"smiles": "C[C@@H](CN1CC(=O)NC(=O)C1)N1CC(=O)NC(=O)C1", "Potency": "inactive"}, {"smiles": "C[C@@H]1C[C@H]2[C@@H]3CCC4=CC(=O)C=C[C@]4(C)[C@@]3(Cl)[C@@H](O)C[C@]2(C)[C@@]1(OC(=O)c1ccco1)C(=O)CCl", "Potency": "20.8 µM (active)"}, {"smiles": "COc1ccc(-c2ccc3cc(C(=O)O)ccc3c2)cc1C12CC3CC(CC(C3)C1)C2", "Potency": "inactive"}, {"smiles": "COc1cc2c(Nc3ccc(Br)cc3F)ncnc2cc1OCC1CCN(C)CC1", "Potency": "inactive"}, {"smiles": "CNCC[C@H](Oc1cccc2ccccc12)c1cccs1", "Potency": "inactive"}, {"smiles": "CC(C)C[C@H](NC(=O)[C@H](CCc1ccccc1)NC(=O)CN1CCOCC1)C(=O)N[C@@H](Cc1ccccc1)C(=O)N[C@@H](CC(C)C)C(=O)[C@@]1(C)CO1", "Potency": "0.0465 µM (active)"}, {"smiles": "Cn1nnc2c(C(N)=O)ncn2c1=O", "Potency": "inactive"}, {"smiles": "O=S(=O)(O)CCS", "Potency": "inactive"}, {"smiles": "CC(C)(C)C(=O)OCOP(=O)(COCCn1cnc2c(N)ncnc21)OCOC(=O)C(C)(C)C", "Potency": "inactive"}, {"smiles": "CC(=O)[C@H]1CC[C@H]2[C@@H]3CCC4=CC(=O)CC[C@]4(C)[C@H]3CC[C@]12C", "Potency": "23.3 µM (active)"}, {"smiles": "CCc1c2c(nc3ccc(OC(=O)N4CCC(N5CCCCC5)CC4)cc13)-c1cc3c(c(=O)n1C2)COC(=O)[C@]3(O)CC", "Potency": "16.5 µM (active)"}, {"smiles": "O=NN(CCCl)C(=O)NC1CCCCC1", "Potency": "inactive"}, {"smiles": "Cc1cccc(N(C)C(=S)Oc2ccc3ccccc3c2)c1", "Potency": "inactive"}, {"smiles": "CCOC(=O)[C@H](CCc1ccccc1)N[C@H]1CS[C@H](c2cccs2)CN(CC(=O)O)C1=O", "Potency": "inactive"}, {"smiles": "CC(C)NCC(O)c1ccc(NS(C)(=O)=O)cc1", "note": "(centres undefined)", "Potency": "inactive"}, {"smiles": "COC(=O)Nc1nc2ccc(C(=O)c3ccccc3)cc2[nH]1", "Potency": "inactive"}, {"smiles": "CCC(=O)O[C@]1(C(=O)CCl)[C@@H](C)C[C@H]2[C@@H]3CCC4=CC(=O)C=C[C@]4(C)[C@@]3(F)[C@@H](O)C[C@@]21C", "Potency": "inactive"}, {"smiles": "COC(=O)Nc1nc2ccc(S(=O)c3ccccc3)cc2[nH]1", "note": "(centres undefined)", "Potency": "inactive"}]}]}
